Screens from PubChem.
RecA splice inh – Mtb RecA intein splicing inhibitors, primary screen, biochemical, fluorescence, HTS; cell-free RecA intein splicing; AID 2221, 2009; Protein RecA (Mycobacterium tuberculosis (strain ATCC 25618 / H37Rv)), P9WHJ3; 290,000 compounds, 0.75% hits; inhibition, % (no concentration beside the values); in the data active = inhibition above about 30%; inconclusive = no clear call, values can overlap the other calls
Target sequence (P9WHJ3 whole entry, looked up, canonical isoform): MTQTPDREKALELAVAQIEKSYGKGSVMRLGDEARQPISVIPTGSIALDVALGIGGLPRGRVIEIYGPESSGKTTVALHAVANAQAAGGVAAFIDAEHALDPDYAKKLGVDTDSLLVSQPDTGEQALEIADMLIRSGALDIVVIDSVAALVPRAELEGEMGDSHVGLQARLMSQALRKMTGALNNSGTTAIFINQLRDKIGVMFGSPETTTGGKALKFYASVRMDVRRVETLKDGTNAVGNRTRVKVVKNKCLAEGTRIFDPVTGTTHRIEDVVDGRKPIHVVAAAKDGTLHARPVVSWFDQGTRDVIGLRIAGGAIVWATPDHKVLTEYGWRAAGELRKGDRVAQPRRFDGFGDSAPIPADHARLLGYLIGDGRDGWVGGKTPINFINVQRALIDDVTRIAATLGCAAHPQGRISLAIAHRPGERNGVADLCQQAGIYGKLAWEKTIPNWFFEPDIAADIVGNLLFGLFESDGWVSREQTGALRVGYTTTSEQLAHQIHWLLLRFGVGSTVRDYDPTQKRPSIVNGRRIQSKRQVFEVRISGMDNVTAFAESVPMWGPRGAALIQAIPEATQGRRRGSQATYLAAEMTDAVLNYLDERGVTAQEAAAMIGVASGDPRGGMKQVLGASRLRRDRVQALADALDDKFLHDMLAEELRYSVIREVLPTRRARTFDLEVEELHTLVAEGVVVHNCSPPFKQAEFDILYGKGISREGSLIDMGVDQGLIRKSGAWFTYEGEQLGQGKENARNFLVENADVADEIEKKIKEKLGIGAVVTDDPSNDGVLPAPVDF
Mtb BioA inh – M. tuberculosis BioA enzyme inhibitors, primary screen, biochemical, plate reader, single point, HTS; inhibition, % at 9.99 µM; 360,000 compounds, 0.096% hits; purified M. tuberculosis BioA enzyme; in the data active = inhibition above about 40%; inconclusive = no clear call, values can overlap the other calls
CCHFV vOTU inh – CCHFV vOTU protease inhibitors, primary screen, biochemical, Pep-AMC substrate, fluorescence; inhibition, % at 11.5 µM; 370,000 compounds, 0.55% hits; Crimean-Congo hemorrhagic fever virus L polyprotein viral ovarian tumor (vOTU) protease …; in the data active = inhibition above about 30%
Mtb betalactam – beta-lactam sensitization of Mtb H37Rv, H37Rv; M. tuberculosis H37Rv growth with meropenem, percent inhibition; inhibition, % at 25 µM; 330,000 compounds, 0.27% hits; call rule not given here;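 also: growth measured after seven days incubation then overnight dye step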
Yp Topo-I inh – Yersinia pestis topoisomerase I inhibitors, primary screen, biochemical, cleavage product accumulation, plate reader, single point; 360,000 compounds, 0.064% hits; activity, % at 10 µM; Y. pestis Topo-I cleavage product accumulation; AID 504884, 2011; DNA topoisomerase I (Yersinia pestis CO92); in the data active = activity above about 50%, passing the limit was not always enough; inconclusive = no clear call, values can overlap the other calls
BJeLR viability – MLPCN primary cell-based screen for lethality selective to Ras in HRASV12 cells; AID 1554, 2009; inhibition, % (concentration not given with the values); 300,000 compounds, 0.17% hits; BJeLR (HRASV12) viability, CellTiter-Glo ATP luminescence, 48 h; in the data active = inhibition above about 50%; inconclusive = no clear call, values can overlap the other calls
Hits are given with their value; - = inactive; ? = inconclusive; . = not tested or not shown; ! = not confirmed by another sample. The list is not random: actives were taken first. Their share in the collection is about 1.1%.

SMILES	RecA splice inh	Mtb BioA inh	CCHFV vOTU inh	Mtb betalactam	Yp Topo-I inh	BJeLR viability
CCC1N=C(SC)NC(C)=C1C(=O)c1ccccc1 (stereo unspecified)	-	.	-	-	-	.
c1ccc2[nH]c(CN3CCOCC3)nc2c1	-	-	-	-	-	-
COc1ccc(NC(=O)Nc2cccc3c2O[C@@H](CN(C)C(=O)NC2CCCCC2)[C@@H](C)CN([C@H](C)CO)C3=O)cc1	.	-	.	.	.	.
COc1ccc(OC)c(NC(=O)c2nc(S(=O)(=O)Cc3ccccc3)ncc2Cl)c1	-	-	-	-	-	-
C[C@@H]1CCCCO[C@H](CN(C)C(=O)CCC(F)(F)F)[C@@H](C)CN([C@@H](C)CO)C(=O)c2cc(NC(=O)CCCCCC(=O)Nc3ccccc3N)ccc2O1	.	-	.	.	.	.
CCCCC[C@@H]1C=C(C(=O)O)[C@H](c2ccc(CC)cc2)N1S(=O)(=O)c1ccc(C)cc1	.	-	-	-	-	.
C[C@H]1CN([C@@H](C)CO)S(=O)(=O)c2ccc(-c3ccccc3)cc2O[C@@H]1CN(C)S(C)(=O)=O	.	-	.	.	.	.
Cc1noc(C)c1CSCC(=O)Oc1ccc(N(C)S(=O)(=O)c2ccccc2)cc1	38	-	-	-	-	-
Cc1cc2nc3ccc(=[N+](C)C)cc-3sc2cc1N	31	.	.	.	419	57
CCOC(=O)c1cccc(-c2ccc(C=O)o2)c1	-	-	-	-	-	-
COc1ccc(N=Nc2n(C)c3ccccc3[n+]2C)cc1	-	.	.	.	.	52
O=C(C[C@@H]1C=C[C@H](NS(=O)(=O)c2ccccc2)[C@@H](CO)O1)NCc1ccncn1	.	-	.	.	.	.
Cc1ccc(NC(=O)Cn2cc(C(=O)C3CC3)c3ccccc32)c(C)c1	-	-	-	-	76.4	-
OCc1ccccc1CNCc1ccccc1	-	-	-	-	-	-
CCCCOCCCNC(=O)C[C@H]1C[C@@]2(C(=O)OC)C(=C[C@H](C3CCCC3)O[C@@H]2C)N(Cc2ccc(Cl)cc2Cl)C1=O	.	.	-	.	.	.
CC(C)[C@]12O[C@H]1[C@@H]1O[C@]13[C@]1(O[C@H]1C[C@H]1C4=C(CC[C@@]13C)C(=O)OC4)[C@@H]2O	-	.	.	-	.	68.2
COc1ccc(NC(=O)N(C)C[C@@H]2OCc3ccccc3-c3c(n(C)c4ccccc34)C(=O)N([C@@H](C)CO)C[C@@H]2C)c(OC)c1	.	-	.	.	.	.
CCCCC(=O)NC(c1ccc(N(CC)CC)cc1)c1ccc2cccnc2c1O (stereo unspecified)	-	-	-	-	-	-
COC(=O)c1ccc(Cn2cnc3c(sc4nc(N5CCOCC5)c5c(c43)CCCC5)c2=O)o1	-	-	-	-	52.0	-
Cc1ccc(CN2C(=O)/C(=C\c3ccc(C(=O)NCc4cccnc4)cc3)Oc3ccccc32)cc1	-	.	-	-	.	113
O=c1c(Cl)c(NCCCO)cnn1-c1nc2ccccc2[nH]1	44	-	-	-	-	-
CN(C)CCCNC(=O)C[C@@H]1CC[C@H]2[C@@H](COC[C@H](O)CN2Cc2cccc(Cl)c2)O1	.	-	.	.	.	.
C[C@H](CO)N1C[C@H](C)[C@@H](CN(C)C(=O)Nc2ccc(F)cc2)Oc2c(NS(=O)(=O)c3cn(C)cn3)cccc2C1=O	.	-	.	.	.	.
CC(C)c1[nH]nc2c1C(c1cccc(OC(=O)N3CCOCC3)c1)C(C#N)=C(N)O2 (stereo unspecified)	45	-	-	-	-	-
CCOC(=O)C1=C(C)OC(N)=C(C#N)C1c1c(C)nn(-c2ccc(C)cc2)c1Cl (stereo unspecified)	-	.	.	.	.	-
SMILES	RecA splice inh	Mtb BioA inh	CCHFV vOTU inh	Mtb betalactam	Yp Topo-I inh	BJeLR viability
Cc1ccc(SCc2[nH]nc3c2C(C(C)C)C(C#N)=C(N)O3)cc1 (stereo unspecified)	-	-	-	-	-	-
Cc1[nH]c2c(ccc3cccnc32)c1C	-	-	-	-	-	-
COc1ccc(OC)c2c1C(=O)c1ccccc1C2=O	-	.	-	-	.	-
C[C@@H]1CN([C@@H](C)CO)C(=O)c2cc(NS(=O)(=O)c3ccc(F)cc3)ccc2O[C@@H](C)CCCCO[C@@H]1CN(C)C(=O)CCCN(C)C	.	-	.	.	.	.
Nc1nc(CCl)nc(N(c2ccccc2)c2ccccc2)n1	-	-	-	-	-	65
CCN(CC)c1ccc(C=C2C(=O)NC(=S)NC2=O)cc1	-	-	-	-	-	51
COc1ccc(C#Cc2ccc3c(c2)O[C@@H](CN(C)C(=O)CN2CCOCC2)[C@@H](C)CN([C@@H](C)CO)S3(=O)=O)cc1	.	-	.	.	.	.
Cc1cc(Cl)ccc1OCC(=O)Nc1ccccc1N1CCOCC1	.	-	-	-	53.2	-
Cc1ccc(S(=O)(=O)N[C@H]2CC[C@H](CCNC(=O)CN3CCOCC3)O[C@H]2CO)cc1	.	-	.	.	.	.
O=C(NC(NC(=S)Nc1ccc(Cl)cc1Cl)C(Cl)(Cl)Cl)c1cccc([N+](=O)[O-])c1 (stereo unspecified)	37	.	-	-	-	-
Cc1ccc(-c2cc(C(F)F)nc(S(C)(=O)=O)n2)cc1	46	-	-	-	-	-
C=CCn1c2ccccc2c2nnc(SCCN3CCCCC3)nc21	-	-	-	-	-	-
Nc1c2ccccc2nc2ccccc12	-	-	-	-	-	89!
O=C(Cn1nc(Cc2ccncc2)c2ccccc2c1=O)N1CCc2ccccc2C1	.	-	66	-	-	.
O=Nc1c2cc(-c3ccccc3)[nH]nc-2c2ccccc12	-	.	-	.	-	69
NC(=O)[C@H](Cc1cc2ccccc2s1)NC(=O)[C@@H]1CC2(CC(c3cccc(NC(=O)[C@@H]4CCC(=O)N4)c3)=NO2)CN1C(=O)/C=C/c1c(F)cccc1Cl (stereo partly specified)	33	-	.	-	?	-
CC(=O)N=Cc1c(C)c(C#N)c(=O)n(C)c1O	-	.	-	-	-	-
O=C(Nc1ccccc1)N1CCCCN2[C@@H](CO)[C@H](c3ccc(C4=CCCCC4)cc3)[C@@H]2C1	.	-	.	.	.	.
CC(C)CNC(=O)c1c(N)n(Cc2ccc3c(c2)OCO3)c2nc3ccccc3nc12	55	-	-	-	-	-
